Laboratory results published in PMC5700166.

What follows are sequences tested against T1, GST-Ap-NF-kB RHD (Exaiptasia pallida (Aiptasia), UniProt A0A913YAJ5 2-422) (assay: protein-binding microarray (PBM); PBM: ~300 nM protein, 6 mM HEPES pH 7.8, 80 mM KCl, 0.5 mM EDTA, 0.5 mM EGTA, 6% glycerol, 35 ng/ul poly-dIdC, 1% milk, 1 h, room temperature; Ap Aiptasia and Nv Nematostella (sea anemones) / Co Capsaspora / Aq Amphimedon (sponge) / Dm Drosophila / Hu human; RHD is the Rel homology domain; high values mean tight binding). Conditions: dsDNA, one strand shown.
T1 sequence: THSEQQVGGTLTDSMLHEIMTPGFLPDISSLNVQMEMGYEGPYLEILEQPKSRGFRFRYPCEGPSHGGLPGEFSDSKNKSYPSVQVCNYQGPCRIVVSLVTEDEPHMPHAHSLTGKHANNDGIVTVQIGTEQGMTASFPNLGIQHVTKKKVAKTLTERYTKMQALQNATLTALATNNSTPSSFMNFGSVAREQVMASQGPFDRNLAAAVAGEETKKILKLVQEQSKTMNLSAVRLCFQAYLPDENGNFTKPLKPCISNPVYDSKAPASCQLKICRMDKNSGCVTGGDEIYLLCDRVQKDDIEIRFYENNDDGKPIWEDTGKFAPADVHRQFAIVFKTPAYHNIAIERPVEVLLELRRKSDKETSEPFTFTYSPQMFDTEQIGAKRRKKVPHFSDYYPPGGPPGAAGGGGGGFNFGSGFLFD

Row | Sequence | binding signal [z-score]
1 | CCGATTAACATCAAATAGGGAATTGATGTTAATCGGGTCTTGATTCGCTTGACGCTGCTG | 2.29
2 | CCGATTAACATCACGTTATTCCCTGATGTTAATCGGGTCTTGATTCGCTTGACGCTGCTG | 2.79
3 | CCGATTAACATCAAGGGATTTTCTGATGTTAATCGGGTCTTGATTCGCTTGACGCTGCTG | 5.78
4 | CCGATTAACATCAGGAGTTACCCTGATGTTAATCGGGTCTTGATTCGCTTGACGCTGCTG | 2.75
5 | CCGATTAACATCAGGGATTTCTATGATGTTAATCGGGTCTTGATTCGCTTGACGCTGCTG | 4.28
6 | CCGATTAACATCAGGGAACAACCTGATGTTAATCGGGTCTTGATTCGCTTGACGCTGCTG | 2.52
7 | CCGATTAACATCAGAATGCCCCCTGATGTTAATCGGGTCTTGATTCGCTTGACGCTGCTG | 4.74
8 | CCGATTAACATCAACTAATTCCCTGATGTTAATCGGGTCTTGATTCGCTTGACGCTGCTG | 2.18
9 | CCGATTAACATCAGGGAGCCCCCTGATGTTAATCGGGTCTTGATTCGCTTGACGCTGCTG | 8.32
10 | CCGATTAACATCACCCGGGAAAATGATGTTAATCGGGTCTTGATTCGCTTGACGCTGCTG | 2.61
11 | CCGATTAACATCAGGGGGATGGATGATGTTAATCGGGTCTTGATTCGCTTGACGCTGCTG | 3.8
12 | CCGATTAACATCAGACTTCCCCATGATGTTAATCGGGTCTTGATTCGCTTGACGCTGCTG | 4.7
13 | CCGATTAACATCAGGGAATGTACTGATGTTAATCGGGTCTTGATTCGCTTGACGCTGCTG | 2.21
14 | CCGATTAACATCACACATTTCCCTGATGTTAATCGGGTCTTGATTCGCTTGACGCTGCTG | 2.78
15 | CCGATTAACATCAACCACCCCCCTGATGTTAATCGGGTCTTGATTCGCTTGACGCTGCTG | 3.74
16 | CCGATTAACATCAGGGATTCCCATGATGTTAATCGGGTCTTGATTCGCTTGACGCTGCTG | 4.88
17 | CCGATTAACATCAATTCCCAAGGTGATGTTAATCGGGTCTTGATTCGCTTGACGCTGCTG | 1.3
18 | CCGATTAACATCAGAATTACCCATGATGTTAATCGGGTCTTGATTCGCTTGACGCTGCTG | 3.09
19 | CCGATTAACATCAGGGGTTTACCTGATGTTAATCGGGTCTTGATTCGCTTGACGCTGCTG | 5.65

Row | Sequence | binding signal [z-score]
20 | CCGATTAACATCAGACAATTCCCTGATGTTAATCGGGTCTTGATTCGCTTGACGCTGCTG | 3.02
21 | CCGATTAACATCACCCATCCCCCTGATGTTAATCGGGTCTTGATTCGCTTGACGCTGCTG | 4.59
22 | CCGATTAACATCACTTCCCCCCATGATGTTAATCGGGTCTTGATTCGCTTGACGCTGCTG | 4.7
23 | CCGATTAACATCATCCCCGTGTCTGATGTTAATCGGGTCTTGATTCGCTTGACGCTGCTG | 2.75
24 | CCGATTAACATCAGGGAATGCACTGATGTTAATCGGGTCTTGATTCGCTTGACGCTGCTG | 1.84
25 | CCGATTAACATCAATTTTCCCAATGATGTTAATCGGGTCTTGATTCGCTTGACGCTGCTG | 1.98
26 | CCGATTAACATCAGTTCCCCCCATGATGTTAATCGGGTCTTGATTCGCTTGACGCTGCTG | 6.36
27 | CCGATTAACATCACGAGTTTCCCTGATGTTAATCGGGTCTTGATTCGCTTGACGCTGCTG | 3.04
28 | CCGATTAACATCAAGCGTTCCCCTGATGTTAATCGGGTCTTGATTCGCTTGACGCTGCTG | 5.35
29 | CCGATTAACATCAGGGGAGTAAATGATGTTAATCGGGTCTTGATTCGCTTGACGCTGCTG | 3.1
30 | CCGATTAACATCAAATTTCCCGCTGATGTTAATCGGGTCTTGATTCGCTTGACGCTGCTG | 3.85
31 | CCGATTAACATCAGGAGAACCCCTGATGTTAATCGGGTCTTGATTCGCTTGACGCTGCTG | 4
32 | CCGATTAACATCAGGGGAGTTAATGATGTTAATCGGGTCTTGATTCGCTTGACGCTGCTG | 4.13
33 | CCGATTAACATCAACATCCCCCCTGATGTTAATCGGGTCTTGATTCGCTTGACGCTGCTG | 5.64
34 | CCGATTAACATCAGGCCGTCCCCTGATGTTAATCGGGTCTTGATTCGCTTGACGCTGCTG | 4.92
35 | CCGATTAACATCACATATTTCCCTGATGTTAATCGGGTCTTGATTCGCTTGACGCTGCTG | 3.32
36 | CCGATTAACATCACTTGGGAAACTGATGTTAATCGGGTCTTGATTCGCTTGACGCTGCTG | 1.38
37 | CCGATTAACATCACGGGAAACCCTGATGTTAATCGGGTCTTGATTCGCTTGACGCTGCTG | 4.31
